About 79,000 compounds went through this panel and 15% of them were active in at least one assay; those are over-represented in the sample as a whole. Calls of active or inactive are those of the source. Rule as the data show it: active = growth inhibition above about 70%; inactive = the rest.
Columns and labels:
[1] = NCI Yeast Anticancer Drug Screen. Data for the sgs1 strain (AID 173);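 also: 0% = growth of vehicle-only control cultures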; conditions: S. cerevisiae sgs1 mutant, active compounds read high
How it was run: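 Vehicle-treated cultures served as reference for growth inhibition of a yeast strain altered in DNA damage repair or cell cycle control after compound exposure.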

[2] = NCI Yeast Anticancer Drug Screen. Data for the mlh1 rad18 strain (AID 175); conditions: S. cerevisiae mlh1 rad18 strain growth inhibition, active compounds read high
How it was run: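 Inhibition values reflect reduced growth of mutant yeast versus vehicle-treated controls following compound exposure; the mutations affect DNA damage repair.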

[3] = NCI Yeast Anticancer Drug Screen. Data for the rad18 strain (AID 177); conditions: S. cerevisiae rad18 mutant growth inhibition, active compounds read high
How it was run: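 Steps: expose repair-mutant yeast to compound; measure growth; express as inhibition relative to vehicle control.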

[4] = NCI Yeast Anticancer Drug Screen. Data for the rad52 strain (AID 147);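 also: 0% = growth of vehicle-treated control cultures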; conditions: S. cerevisiae rad52 mutant growth inhibition, active compounds read high
How it was run: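 Inhibition of yeast growth, referenced to vehicle controls, was the measured output for a strain with defective DNA damage repair.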

[5] = NCI Yeast Anticancer Drug Screen. Data for the wt1 strain (AID 149);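 also: 0% = growth of vehicle-treated wt1 cultures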; conditions: S. cerevisiae wt1 strain (SPY 50644) growth inhibition, active compounds read high
How it was run: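 Vehicle-normalised growth inhibition; strain wt1; compound exposure.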

[6] = NCI Yeast Anticancer Drug Screen. Data for the mgt1 strain (AID 153); conditions: S. cerevisiae mgt1 mutant growth inhibition, active compounds read high
How it was run: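 In the mgt1 strain, test compounds were added and growth inhibition was determined relative to vehicle-treated controls.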

[7] = NCI Yeast Anticancer Drug Screen. Data for the rad50 strain (AID 155);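 also: 0% = growth of vehicle-only cultures of the same strain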; conditions: S. cerevisiae rad50 strain growth inhibition, active compounds read high
How it was run: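 A DNA repair-deficient yeast mutant serves as the test organism; compound-induced growth inhibition is calculated against vehicle-treated cells.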

[8] = NCI Yeast Anticancer Drug Screen. Data for the mec2-1 strain (AID 157); conditions: S. cerevisiae mec2-1 strain, active compounds read high
How it was run: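 Each compound was tested on mec2-1 yeast, a strain altered in DNA damage repair or cell cycle control. Growth inhibition is reported relative to vehicle.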

[9] = NCI Yeast Anticancer Drug Screen. Data for the rad14 strain (AID 159);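 also: 0% = growth of vehicle-treated control cultures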; conditions: S. cerevisiae rad14 strain growth inhibition, active compounds read high
How it was run: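 Vehicle-treated cultures served as the baseline for growth inhibition of a DNA repair-mutant yeast strain exposed to each compound.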

[10] = NCI Yeast Anticancer Drug Screen. Data for the sgs1 mgt1 strain (AID 161);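 also: 0% = growth of cultures given vehicle only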; conditions: S. cerevisiae sgs1 mgt1 strain, active compounds read high
How it was run: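 Read-out: growth inhibition vs vehicle controls. Cells: mutant yeast strain deficient in DNA damage repair.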

[11] = NCI Yeast Anticancer Drug Screen. Data for the CLN2oe strain (AID 163);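 also: 0% = growth of vehicle-only control cultures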; conditions: S. cerevisiae CLN2oe strain, active compounds read high
How it was run: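 First, the altered yeast strain was treated with each compound; second, its growth was measured; finally, inhibition was derived by comparison with vehicle controls.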

[12] = NCI Yeast Anticancer Drug Screen. Data for the cln2 rad14 strain (AID 165);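 also: 0% = growth equal to vehicle treated cultures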; conditions: S. cerevisiae cln2 rad14 strain, active compounds read high
How it was run: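 Test compounds were added to cln2 rad14 yeast cultures; inhibition of growth was then determined by comparison with vehicle treatment.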

[13] = NCI Yeast Anticancer Drug Screen. Data for the bub3 strain (AID 167); conditions: S. cerevisiae bub3 mutant strain, active compounds read high
How it was run: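 Inhibition values come from growth of compound-treated mutant yeast normalised to vehicle-treated controls.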

[14] = NCI Yeast Anticancer Drug Screen. Data for the wt2 strain (AID 169);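 also: 0% = growth of vehicle-treated yeast cultures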; conditions: S. cerevisiae wt2 strain growth inhibition, active compounds read high
How it was run: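 The panel's yeast strains carry defined changes in DNA repair or cell cycle genes. Each strain is grown with compound, and growth loss is scored relative to vehicle.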

[15] = NCI Yeast Anticancer Drug Screen. Data for the mlh1 strain (AID 171);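 also: 0% = growth of vehicle-treated control cultures of the same strain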; conditions: S. cerevisiae mlh1 strain growth inhibition, active compounds read high
How it was run: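 Inhibition values reflect reduced yeast growth in the presence of compound, referenced to vehicle controls, using a strain chosen for its alteration in DNA repair or cell cycle control.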

[16] = at 5.0 µM (retest, dose inferred, filed as 0.5)
[17] = at 50.0 µM (retest, dose inferred, filed as 5.0)

Measured: growth inhibition

CC(C)CCCC(C)C1CCC2C3CCC4=CC(=O)/C(=C\O)CC4(C)C3CCC12C (stereo unspecified)
inactive: [1]; at 1.2 µM 0% | [1]; at 3.7 µM -1% | [1]; at 11.0 µM -1% | [1]; at 33.0 µM 3% | [1]; at 100.0 µM 29% | [2]; [16] 2% | [2]; [17] 52% | [2]; at 50.0 µM 26.1% | [3]; at 1.2 µM 3% | [3]; at 3.7 µM 3% | [3]; at 11.0 µM 2% | [3]; at 33.0 µM 6% | [3]; at 100.0 µM 28%

Brc1ccccc1-c1ncc(-c2ccccc2)o1
active: [6]; at 33.0 µM 73% | [6]; at 100.0 µM 78% | [7]; [17] 81% | [7]; at 50.0 µM 72.2% | [7]; at 100.0 µM 70% | [8]; [17] 98% | [8]; at 100.0 µM 76% | [9]; at 100.0 µM 80% | [10]; at 50.0 µM 71.4% | [13]; at 33.0 µM 74% | [13]; [17] 82% | [13]; at 50.0 µM 71.2% | [13]; at 100.0 µM 76% | [2]; [17] 82% | [3]; at 33.0 µM 75% | [3]; at 100.0 µM 78%
inactive: [4]; at 1.2 µM -7% | [4]; at 3.7 µM -3% | [4]; at 11.0 µM 19% | [4]; at 33.0 µM 42% | [4]; at 100.0 µM 55% | [5]; at 1.2 µM -12% | [5]; at 3.7 µM -26% | [5]; at 11.0 µM -12% | [5]; at 33.0 µM 21% | [5]; at 100.0 µM 44% | [6]; at 1.2 µM 15% | [6]; at 3.7 µM 27% | [6]; at 11.0 µM 33% | [7]; at 1.2 µM -1% | [7]; at 3.7 µM -2% | [7]; [16] 42% | [7]; at 11.0 µM 24% | [7]; at 33.0 µM 66% | [8]; at 1.2 µM 7% | [8]; at 3.7 µM -23% | [8]; [16] 42% | [8]; at 11.0 µM -10% | [8]; at 33.0 µM 40% | [8]; at 50.0 µM 47.1% | [9]; at 1.2 µM -43% | [9]; at 3.7 µM -36% | [9]; at 11.0 µM -16% | [9]; at 33.0 µM 55% | [10]; [16] -18% | [10]; [17] 61% | [11]; at 1.2 µM 0% | [11]; at 3.7 µM -8% | [11]; at 11.0 µM 3% | [11]; at 33.0 µM 6% | [11]; at 100.0 µM 5% | [12]; [16] 33% | [12]; [17] 68% | [12]; at 50.0 µM 37.9% | [13]; at 1.2 µM 15% | [13]; at 3.7 µM 6% | [13]; [16] 40% | [13]; at 11.0 µM 52% | [14]; at 1.2 µM -46% | [14]; at 3.7 µM -43% | [14]; at 11.0 µM -35% | [14]; at 33.0 µM 21% | [14]; at 100.0 µM 43% | [15]; at 1.2 µM -4% | [15]; at 3.7 µM -13% | [15]; at 11.0 µM 15% | [15]; at 33.0 µM 47% | [15]; at 100.0 µM 60% | [1]; at 1.2 µM -1% | [1]; at 3.7 µM -17% | [1]; at 11.0 µM 7% | [1]; at 33.0 µM 50% | [1]; at 100.0 µM 60% | [2]; [16] 37% | [2]; at 50.0 µM 56.9% | [3]; at 1.2 µM -7% | [3]; at 3.7 µM 0% | [3]; at 11.0 µM 51%

CCOC(=O)c1cc([N+](=O)[O-])c(Sc2ncnc3nc[nH]c23)c([N+](=O)[O-])c1
inactive: [4]; at 1.2 µM 0% | [4]; at 3.7 µM 0% | [4]; at 11.0 µM 34% | [5]; at 1.2 µM -22% | [5]; at 3.7 µM -26% | [5]; at 11.0 µM -6% | [5]; at 33.0 µM 62% | [6]; at 1.2 µM -20% | [6]; at 3.7 µM -29% | [6]; at 11.0 µM 16% | [7]; at 1.2 µM -40% | [7]; at 3.7 µM -18% | [7]; [16] 31% | [7]; at 11.0 µM 11% | [7]; [17] 63% | [7]; at 50.0 µM 17.4% | [8]; at 1.2 µM -22% | [8]; at 3.7 µM -13% | [8]; [16] 29% | [8]; at 11.0 µM 38% | [8]; at 50.0 µM 58% | [9]; at 1.2 µM -34% | [9]; at 3.7 µM -23% | [9]; at 11.0 µM -3% | [10]; [16] 6% | [10]; [17] -13% | [10]; at 50.0 µM 56% | [11]; at 1.2 µM -18% | [11]; at 3.7 µM -2% | [11]; at 11.0 µM 29% | [11]; at 33.0 µM 49% | [12]; [16] -5% | [12]; [17] -64% | [12]; at 50.0 µM 60.3% | [13]; at 1.2 µM -19% | [13]; at 3.7 µM -7% | [13]; [16] 7% | [13]; at 11.0 µM 43% | [13]; [17] 34% | [13]; at 50.0 µM 33.1% | [14]; at 1.2 µM -31% | [14]; at 3.7 µM -25% | [14]; at 11.0 µM 2% | [14]; at 33.0 µM 46% | [15]; at 1.2 µM -28% | [15]; at 3.7 µM -23% | [15]; at 11.0 µM 50% | [1]; at 1.2 µM 13% | [1]; at 3.7 µM 13% | [1]; at 11.0 µM 41% | [3]; at 1.2 µM -17% | [3]; at 3.7 µM 9% | [3]; at 11.0 µM 55%
active: [4]; at 33.0 µM 79% | [4]; at 100.0 µM 90% | [5]; at 100.0 µM 92% | [6]; at 33.0 µM 81% | [6]; at 100.0 µM 89% | [7]; at 33.0 µM 75% | [7]; at 100.0 µM 89% | [8]; at 33.0 µM 89% | [8]; [17] 75% | [8]; at 100.0 µM 91% | [9]; at 33.0 µM 72% | [9]; at 100.0 µM 87% | [11]; at 100.0 µM 83% | [13]; at 33.0 µM 88% | [13]; at 100.0 µM 88% | [14]; at 100.0 µM 85% | [15]; at 33.0 µM 90% | [15]; at 100.0 µM 90% | [1]; at 33.0 µM 71% | [1]; at 100.0 µM 87% | [3]; at 33.0 µM 82% | [3]; at 100.0 µM 84%

— PubChem BioAssay (NCI)
